A selection: hits, their analogues and other compounds. The true share with any hit is near 3.5%.
MITF inh = blocks human microphthalmia-associated transcription factor; O75030; AlphaScreen MITF homodimerization, bead proximity signal; inhibition, % at 2.6 µM; 650,000 tested, 0.91% active; AID 1259374; in the data active = inhibition above about 50%;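 note: 0% = vehicle wells with protein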
GPR151 activ = activates the human receptor GPR151 | Q8TDV0 | PathHunter beta-arrestin GPR151 cells, luminescence | activation, % at 11.2 µM | 650,000 tested, 1% active | AID 1508602; in the data active = activation above about 4.9%;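 note: 0% = median of compound wells and 100% = cells with positive control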
Target sequence (Q8TDV0 whole entry, looked up): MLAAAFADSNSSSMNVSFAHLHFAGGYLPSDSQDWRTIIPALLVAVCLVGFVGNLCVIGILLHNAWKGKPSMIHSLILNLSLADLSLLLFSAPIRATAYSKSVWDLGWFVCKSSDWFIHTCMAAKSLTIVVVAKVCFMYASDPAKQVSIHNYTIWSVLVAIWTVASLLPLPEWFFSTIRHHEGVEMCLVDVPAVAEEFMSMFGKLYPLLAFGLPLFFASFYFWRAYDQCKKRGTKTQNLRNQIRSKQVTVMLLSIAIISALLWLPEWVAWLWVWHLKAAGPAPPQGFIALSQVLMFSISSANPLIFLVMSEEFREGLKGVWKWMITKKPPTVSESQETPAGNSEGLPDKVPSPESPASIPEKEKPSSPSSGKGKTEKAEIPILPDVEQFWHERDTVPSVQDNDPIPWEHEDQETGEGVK
TEAD-YAP inh = TEAD-YAP interaction inhibition | HEK-TIYL cells, TEAD-Gal4/YAP UAS-luciferase luminescence | inhibition, % at 9.12 µM | 640,000 tested, 1.4% active | AID 1259422; in the data active = inhibition above about 32%;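 note: 0% = median of test compound wells and 100% = reference inhibitor wells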
FBW7 activator = activators of human E3 ligase FBW7. Q969H0. normalized activity (activation), % at 26.1 µM. 650,000 tested, 0.13% active. AlphaScreen FBW7–phospho-cyclin E peptide binding, activator screen; in the data active = normalized activity above about 1.9%;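 note: purified mutant Fbw7 with reduced substrate affinity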
GPR151 confirm = confirmation of human GPR151 activators | activation, % at 11.2 µM | shares compounds with GPR151 activ | AID 1508609 | GPR151 PathHunter beta-arrestin cells, luminescence, 90 min; % of EA-reagent control over plate median | 6,700 tested, under 10 active;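 active = mean percent activation across replicates above the confirmation screen cutoff of 4.91%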
GPR119 ag = GPR119 activation, counter-screen for GPR151 activators; shares compounds with GPR151 activ; GPR119 PathHunter beta-arrestin cells, luminescence, 90 min; 0 = compound-well median, 100 = enzyme-acceptor control; activation, % at 11.2 µM; 6,700 tested, 0.3% active; AID 1508611;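 active = mean percent activation in the counterscreen above 29.09%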;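 note: counterscreen on off-target GPR119 to flag nonselective hits from the GPR151 activator screen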
Active calls of the source: *; . = no result shown; ! = a repeat was not active.

SMILES | MITF inh | GPR151 activ | TEAD-YAP inh | FBW7 activator | GPR151 confirm | GPR119 ag
CC(C)n1c(Nc2ccc3ncccc3c2)nc2c(NCCN3CCOCC3)ncnc21 | 14 | 6.4* | -4 | 0 | 0 | 0
COc1cc(/C=C2\SC(NC(C)=O)=NC2=O)cc(Br)c1OC(C)=O | 11 | 7.4* | 4 | 0 | 1 | -7
CCOC(=O)c1c(NC(=O)CN2CCOCC2)sc(C(C)=O)c1C | 24 | 8.4* | 7 | 0 | 0 | 9
S=c1nc2ccccc2c2nc(COc3ccccc3Br)[nH]n12 | -6 | 0 | -5 | 0 | . | .
COc1ccc(/C(C)=N/Nc2ccc([N+](=O)[O-])cc2S(=O)(=O)N2CCOCC2)cc1 | -5 | 1 | 0 | 0 | . | .
Cc1c(CN2CCN(CC(C)C)C(CCO)C2)cnn1C (centres undefined) | -25 | 1 | 2 | 0 | . | .
Cc1ccc(-n2[nH]c(C)c(C=NC(C)C)c2=O)cc1C | 3 | -1 | -88 | 0 | . | .
Cc1ccc(C(c2nnnn2CCc2ccccc2)N2CCOCC2)cc1 (centres undefined) | -19 | 6.8* | 5 | 0 | 1 | -1
CCCn1cc(S(=O)(=O)c2ccc(Cl)cc2)c(=O)c2ccccc21 | 8 | -2 | -4 | 0 | . | .
N#CC1=C(N)Oc2c(ccc3ccccc23)C1c1cccc(F)c1 (centres undefined) | 0 | 0 | 5 | 1 | . | .
Cc1ccc(C)c(OCC(=O)NCCCN(C)C)c1 | 10 | 9.1* | 8 | 0 | -1 | -12
COc1ccc(NC(=O)CSc2nc3ccccc3c(=O)n2CCCC(=O)NCc2ccccc2)c(OC)c1 | 3 | 7.5* | 0 | 0 | -1 | -23
COc1ccc(-c2nc3ccccc3s2)cc1NC(C)=O | 7 | 4.9* | -42 | 0 | 0 | -6
CC(=O)c1cc(C#N)c(SCCC(C)C)nc1C | -12 | 7.9* | -10 | 0 | -1 | 1
CCn1c(SCC(=O)Nc2ccccc2C)nnc1-c1ccccc1N | -1 | 1 | 4 | 0 | . | .
NC(=O)c1ccc(NC(=O)COC(=O)/C=C/c2ccco2)cc1 | 20 | 0 | 8 | 0 | . | .
CCN(CC)c1nc(NCCO)nc(N2CCN(c3ccccn3)CC2)n1 | 14 | 7.6* | 5 | 0 | 0 | -4
COc1cccc(NC(=O)N2CCNCC2)c1 | 2 | 23* | -7 | 0 | -1 | -14
CC(=O)Nc1cc(-c2cccc(Br)c2)nn1-c1ccccc1 | 6 | 5.3* | 6 | 0 | -1 | -4
CN(C)C(CNc1ccc(S(=O)(=O)N2CCCC2)cc1[N+](=O)[O-])c1ccco1 (centres undefined) | 3 | 2 | -1 | 0 | . | .
COc1cccc(-c2ocnc2C(=O)Nc2ccccc2N2CCCCC2)c1 | 1 | 2 | 8 | 0 | . | .
O=C(/C=C/Nc1ccc(O)cc1)c1ccc(Cl)cc1 | 9 | 0 | -25 | 0 | . | .
Cn1c(=O)c2c(nc(Cl)n2CC(=O)NCc2ccccc2)n(C)c1=O | 15 | 6.5* | 12 | 0 | 0 | 7
O=C(Cc1cc(=O)[nH][nH]1)N/N=C/C=C/c1ccccc1 | 27 | 5.3* | 7 | 0 | -1 | 6
O=C(NS(=O)(=O)c1ccccc1)c1cccc([N+](=O)[O-])c1 | -4 | 0 | 13 | 0 | . | .
SMILES | MITF inh | GPR151 activ | TEAD-YAP inh | FBW7 activator | GPR151 confirm | GPR119 ag
Cc1ccc(NC(=O)/C(=C\c2ccc([N+](=O)[O-])o2)NC(=O)c2ccc(Cl)cc2)cc1 | 15 | 0 | 0 | 0 | . | .
CCSc1cccc2cccnc12 | -1 | 1 | 3 | 1 | . | .
COc1ccc(CN2CCN(Cc3ccc(OC)c(OC)c3OC)CC2)c(OC)c1 | 41 | 11* | 2 | 0 | -1 | 8
CC(C)(C)c1csc(NC(=O)c2cc([N+](=O)[O-])ccc2Cl)n1 | 15 | 7.1* | 6 | 1 | -1 | 0
O=C(CN(Cc1ccccc1)S(=O)(=O)c1ccc(Br)cc1)Nc1ccccc1Cl | -5 | 6.0* | -2 | 0 | 1 | 4
COc1ccc(CC(=O)Nc2cc(Cl)ccc2C(=O)O)cc1 | -7 | 5.6* | 0 | 0 | 0 | -7
Cc1cc(OCC(=O)O/N=C(\N)c2cccnc2)c(C)cc1Br | 6 | 1 | 0 | 0 | . | .
c1ccc2c(Nc3cc(Nc4ccc5c(c4)OCO5)ncn3)nccc2c1 | 17 | 3 | -12 | 1 | . | .
CC(C)C(=O)Nc1cccc(NC(=O)c2cccc(Br)c2)c1 | -8 | 0 | -6 | 0 | . | .
CCOC(=O)c1c(NC(=O)CSc2nnc(CNC(=O)c3ccc(OC)cc3)n2-c2ccc([N+](=O)[O-])cc2)sc2c1CCCCC2 | 7 | 5.9* | 1 | 0 | 1 | -8
O=C(CSCC(=O)N1CCCCC1)Nc1nc(-c2cccs2)cs1 | 10 | -1 | -5 | 0 | . | .
O=C(O)CCc1nnc2n(CCc3ccccc3)c(=O)c3ccccc3n12 | 14 | 2 | 1 | 0 | . | .
Cc1cccc(OCC(=O)Nc2cccc(O)c2)c1 | -10 | 5.9* | -18 | 0 | 0 | -9
CN1CCCN(c2cc(-c3ccc(OC4CCCCO4)cc3)ncn2)CC1 (centres undefined) | 21 | 0 | 4 | 0 | . | .
CCOc1ccccc1OCCCN1CCNCC1 | -8 | 0 | -5 | 0 | . | .
Cc1cc(NC(=O)c2ccc3c(c2)C(=O)N(c2ccc([N+](=O)[O-])cc2)C3=O)no1 | 7 | 5.7* | 8 | 0 | -1 | 3
COc1ccc(NC2=CC(=O)CCC2)c(OC)c1 | 5 | 7.8*! | -6 | 0 | 1 | 8
COCCNCCCOc1c(Cl)cc(C)cc1Br | 27 | 3 | 6 | 0 | . | .
COc1ccc(Cn2nnnc2C(c2cccc(C(F)(F)F)c2)N2CCOCC2)cc1 (centres undefined) | 0 | 0 | 0 | 0 | . | .
Cc1nn(Cc2ccc(F)cc2)c(C)c1N | -7 | 15* | -7 | 0 | 1 | 5
O=C(Cc1ccc(F)cc1)N1CCC(O)(c2ccccn2)CC1 | 14 | 11* | -5 | 0 | 1 | 13
Nc1nc(Cl)cc(Oc2ccc(I)cc2)n1 | 4 | 1 | -1 | 0 | . | .
